We go through eight compounds from PubChem BioAssay (NCI).

Among the test systems are HCT-15 colon; HT29 colon; SNB-75 CNS; SNB-19 CNS; U251 CNS; PC-3 prostate; SK-MEL-5 melanoma; UACC-62 melanoma; LOX IMVI melanoma; SK-MEL-28 melanoma; SK-MEL-2 melanoma; SN12C renal; UO-31 renal; TK-10 renal; ACHN renal; CAKI-1 renal; A498 renal; CCRF-CEM leukemia; MOLT-4 leukemia.
What all share (assay): NCI-60 one-dose screen, 48 h (100 = growth as untreated, 0 = no growth, -100 = all killed)
Holding throughout (conditions): 10 µM

About 83,000 compounds went through this panel and 20% of them were active in at least one assay; those are over-represented in the sample as a whole.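 For each line, cells grew in 96-well plates with the test compound present at a single concentration for 48 hours.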 Unmarked numbers belong to inactive results. Activity calls are given as the source filed them. How the source made its calls: active means growth percent below 10; inactive means the rest.

`COc1ccc(S(=O)(=O)Nc2ccc(OCc3nnc(-c4ccc(Cl)cc4)o3)c(F)c2)cc1`: the growth is 65.5% in the assay on HCT-15 colon; 83.7% in the assay on HT29 colon; 67.1% in the assay on SNB-75 CNS; 65.8% in the assay on SNB-19 CNS; 68.4% in the assay with U251 CNS; 52.3% with PC-3 prostate. Also, the growth in the assay with SK-MEL-5 melanoma was 15.7%; with UACC-62 melanoma, 42.4%; in the assay on LOX IMVI melanoma, 52.7%; in the assay on SK-MEL-28 melanoma it was 83.8%; in the assay on SK-MEL-2 melanoma it was 40.6%; in the assay on SN12C renal it was 68.1%. The growth with UO-31 renal is 51.3%; in the assay on TK-10 renal it was 57.6%; in the assay on ACHN renal it was 56.6%; in the assay with CAKI-1 renal, 54.6%; in the assay on A498 renal, 47%; in the assay with CCRF-CEM leukemia it was 54.5%. Besides, the growth with MOLT-4 leukemia was 36%.
As to `FC(F)(F)c1ccc(-c2ncc(-c3ccc(C(F)(F)F)cc3)c(NCc3cc(C(F)(F)F)cc(C(F)(F)F)c3)n2)cc1`, the growth in the assay on HCT-15 colon was 44.9%; in the assay with HT29 colon, 76.1%; in the assay with SNB-75 CNS, 72.4%; in the assay with SNB-19 CNS, 29.1%; in the assay on U251 CNS it was 27.1%; in the assay on PC-3 prostate it was 31.4%. In addition, the growth in the assay with SK-MEL-5 melanoma was 96.9%; in the assay with UACC-62 melanoma, 51.6%; with LOX IMVI melanoma, 21.5%; in the assay on SK-MEL-28 melanoma it was 89.5%; in the assay on SK-MEL-2 melanoma it was 69.9%; with SN12C renal, 34.2%. The growth with UO-31 renal is 37.1%; with TK-10 renal, 86.9%; in the assay on ACHN renal, 27.4%; with CAKI-1 renal, 37.5%; in the assay on A498 renal, 54.1%; in the assay with CCRF-CEM leukemia, 46.7%. The growth with MOLT-4 leukemia was 59.3%.
As for `CCCn1c(=O)c2c(nc(-c3cccc(OCCCCl)c3)n2C)n(CCC)c1=O`, the growth is 69.1% with HCT-15 colon; 74.2% with HT29 colon; -12.7% (active) in the assay with SNB-75 CNS; 32.9% with SNB-19 CNS; 17% in the assay with U251 CNS; 62.3% with PC-3 prostate. In addition, the growth in the assay with SK-MEL-5 melanoma is 64.9%; in the assay on UACC-62 melanoma it was 78.9%; with LOX IMVI melanoma, 48.5%; with SK-MEL-28 melanoma it was 81.7%; with SK-MEL-2 melanoma, 75.6%; in the assay on SN12C renal, 37.3%. Further, the growth with UO-31 renal is 27.8%; with TK-10 renal, 36.5%; with ACHN renal, 3.03% (active); in the assay with CAKI-1 renal it was 43.7%; in the assay on A498 renal, -10.8% (active); with CCRF-CEM leukemia it was 86.3%. The growth with MOLT-4 leukemia is 73.2%.
Take `COc1cc(C2CC(=O)Nc3c2c(C)nn3-c2nc3ccccc3[nH]2)cc(OC)c1O` (configuration not stated): the growth with HCT-15 colon is 40.3%; in the assay on HT29 colon it was 57.9%; with SNB-75 CNS it was 6.05% (active); with SNB-19 CNS, 44.1%; in the assay on U251 CNS it was 53.3%; with PC-3 prostate, 68.1%. For the same compound, the growth was 60.8% in the assay with SK-MEL-5 melanoma; 67.2% in the assay on UACC-62 melanoma; 55.1% in the assay on LOX IMVI melanoma; 13.2% in the assay on SK-MEL-28 melanoma; -7.45% (active) in the assay with SK-MEL-2 melanoma; 81.2% in the assay with SN12C renal. The growth is 8.39% (active) with UO-31 renal; 37.2% in the assay with TK-10 renal; 31.1% in the assay with ACHN renal; 78.9% with CAKI-1 renal; 22.5% in the assay on A498 renal; 0.819% (active) in the assay on CCRF-CEM leukemia. In the assay with MOLT-4 leukemia, the growth is -36% (active).
On to `CC(C)c1ncc(CO)n1Cc1c(Cl)cccc1Cl`, for which the growth was 97.7% in the assay on HCT-15 colon; 99.4% in the assay with HT29 colon; 91.6% in the assay with SNB-75 CNS; 142% in the assay with SNB-19 CNS; 101% in the assay on U251 CNS; 94.4% with PC-3 prostate. Also, the growth with SK-MEL-5 melanoma was 100%; in the assay with UACC-62 melanoma, 108%; in the assay with LOX IMVI melanoma, 104%; with SK-MEL-28 melanoma, 120%; with SK-MEL-2 melanoma, 101%; in the assay on SN12C renal, 113%. Besides, the growth in the assay with UO-31 renal was 90.1%; in the assay on TK-10 renal it was 95%; in the assay on ACHN renal it was 99.9%; in the assay with CAKI-1 renal it was 100%; with A498 renal it was 77.8%; with CCRF-CEM leukemia it was 103%. Further, the growth in the assay with MOLT-4 leukemia is 101%.
With `COc1cccc(-c2nnc(COc3ccc(-c4nc5ccc(C)cc5[nH]4)cc3OC)o2)c1`, the growth is 18.5% in the assay with HCT-15 colon; 21.4% in the assay with HT29 colon; 56.6% in the assay with SNB-75 CNS; 69.6% in the assay on SNB-19 CNS; 23% in the assay with U251 CNS; 57.7% with PC-3 prostate. For the same compound, the growth was 70.4% in the assay on SK-MEL-5 melanoma; 79.9% in the assay with UACC-62 melanoma; 78.4% in the assay on LOX IMVI melanoma; 65.2% in the assay on SK-MEL-28 melanoma; 98.8% in the assay on SK-MEL-2 melanoma; 72.6% in the assay on SN12C renal. For the same compound, the growth in the assay with UO-31 renal is 88.2%; in the assay on TK-10 renal, 102%; with ACHN renal, 25.9%; with CAKI-1 renal, 94.4%; in the assay on A498 renal, 71.3%; in the assay with CCRF-CEM leukemia it was 2.49% (active). In addition, the growth with MOLT-4 leukemia was 25.6%.
On to `CCOC(=O)CSC(=S)SCC(=O)OCC`, for which the growth in the assay on HCT-15 colon is 94.6%; in the assay on HT29 colon it was 99.8%; in the assay with SNB-75 CNS it was 83.1%; with SNB-19 CNS, 105%; in the assay on U251 CNS it was 104%; with PC-3 prostate, 103%. The growth in the assay with SK-MEL-5 melanoma is 106%; in the assay on UACC-62 melanoma it was 101%; with LOX IMVI melanoma it was 98.6%; in the assay on SK-MEL-28 melanoma it was 97.7%; with SK-MEL-2 melanoma it was 96.7%; in the assay with SN12C renal it was 106%. The growth is 102% in the assay with UO-31 renal; 132% in the assay with TK-10 renal; 109% with ACHN renal; 103% in the assay with CAKI-1 renal; 121% in the assay with A498 renal; 85.1% with CCRF-CEM leukemia. Also, the growth in the assay with MOLT-4 leukemia is 96.6%.
As to `COc1ccc(C2C=C(c3ccc(Cl)c(Cl)c3)N=C3SC(C)=CN32)cc1` (configuration not stated), the growth is 85.5% with HCT-15 colon; 71.1% in the assay with HT29 colon; 89.8% in the assay with SNB-75 CNS; 96.6% with SNB-19 CNS; 84.2% in the assay with U251 CNS; 90.5% in the assay with PC-3 prostate. The growth is 93.6% with SK-MEL-5 melanoma; 92.1% in the assay on UACC-62 melanoma; 83.4% in the assay on LOX IMVI melanoma; 104% in the assay with SK-MEL-28 melanoma; 94.8% in the assay on SK-MEL-2 melanoma; 99.6% in the assay with SN12C renal. For the same compound, the growth is 77.5% in the assay on UO-31 renal; 92.8% in the assay on TK-10 renal; 103% in the assay on ACHN renal; 95.7% with CAKI-1 renal; 91% in the assay on A498 renal; 82.8% in the assay on CCRF-CEM leukemia. The growth with MOLT-4 leukemia is 79.5%.
